# Source: PubChem
# KCNQ2 pot: KCNQ2 (rat) channel potentiation. O88943. CHO-K1 KCNQ2, FluxOR thallium flux fluorescence; active compounds read high. B-score at 10 µM. 310,000 tested, 0.54% active;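 active = fluorescence ratio B-score at least 3 SD of library B-scores, with initial fluorescence B-score within 3 of them, cut at about 5.3 in these data; same plate scores as AID 2156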;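 also: B-score of peak minus minimum over baseline fluorescence ratio after K+ and Tl+ stimulus; positive B-score means potentiation of KCNQ2 with more thallium influx and brighter signal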
# KCNQ2 inh: KCNQ2 (rat) channel inhibition; B-score at 10 µM; CHO-K1 KCNQ2, FluxOR thallium flux, 20 min; active compounds read low; 310,000 tested, 1.1% active;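 active = fluorescence ratio B-score at most minus 3 library SDs, with starting brightness B-score within 2 library SDs, cut at about -5.5 in these data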
# Kir21 confirm: confirmation of mouse Kir2.1 potassium channel inhibitors; shares compounds with KCNQ2 pot; Kir2.1-expressing cells, FluxOR thallium flux fluorescence; active compounds read low; Tl flux remaining, % of negative control (active compounds read low), % at 10 µM; 2,300 tested, 41% active; AID 2032;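 active = Primary-screen hit whose thallium flux fell at least 3 control SD below untreated wells in both duplicates, with normal baseline fluorescence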;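 also: 0% = blank wells without stimulus and 100% = stimulated no-compound controls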
# HEK293 Tl flux: parental HEK293 activity in Kir2.1 inhibitor counter-screen; shares compounds with KCNQ2 pot; parental HEK293 cells, FluxOR thallium flux fluorescence; 0% = unstimulated blank wells; FluxOR signal as % of negative control (100 = no effect), % at 10 µM; 2,300 tested, 19% active;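 active = dye signal at least 3 control SD above or below untreated wells in both duplicates, raw fluorescence within 3, either direction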;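 also: percent is based on the flux ratio of peak minus minimum fluorescence over baseline F0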
# CHO-K1 Tl ctr: alters thallium flux in parental CHO-K1 cells, KCNQ2 counter-screen | shares compounds with KCNQ2 pot | FluxOR thallium flux fluorescence; zero = vehicle mean+3SD, 100% = vehicle-minus-blank window | activity increase over 3SD of controls, % at 10 µM | 1,200 tested, 43% active | AID 2282;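 active = signal rise of at least 3 SD above the untreated control mean, in both duplicate wells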;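 also: counter screen of KCNQ2 potentiator hits so any rise reflects channel-independent effects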
# KCNQ1 sel pot: tests whether KCNQ2 potentiators also act on human KCNQ1. shares compounds with KCNQ2 pot. CHO KCNQ1 stable, FluxOR thallium flux fluorescence; beyond 3SD, as % of vehicle-control signal. activation over 3SD threshold, % at 10 µM. 1,200 tested, 28% active;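 active = fluorescence ratio rise of at least 3 SD of vehicle wells above their mean, in both replicate wells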;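 also: 0% = vehicle mean plus 3 SD and 100% = vehicle minus unstimulated blank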
# KCNQ2 pot confirm: rat KCNQ2 channel potentiator confirmation. shares compounds with KCNQ2 pot. potentiation, less the hit threshold, % at 10 µM. CHO-KCNQ2 cells, FluxOR thallium flux fluorescence. 1,200 tested, 68% active;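 active = fluorescence ratio rising 3 SD or more over the vehicle control mean in both replicates, plus primary screen hit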;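 also: peak minus minimum thallium fluorescence divided by baseline after K/Tl stimulus; 0% = vehicle mean plus 3 SD and 100% = vehicle minus unstimulated blank difference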
# Kir2-1 sel: mouse Kir2.1 off-target activity of KCNQ2 potentiators; shares compounds with KCNQ2 pot; HEK293 Kir2.1, FluxOR thallium flux fluorescence; activity over 3SD threshold, % at 10 µM; 1,200 tested, 2% active; AID 2345;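 active = fluorescence ratio rise of at least 3 SD above the vehicle-control mean, seen in both replicates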;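 also: 0% = vehicle mean plus 3 SD and 100% = vehicle minus no-stimulus blank window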
# KCNQ2 W236L MoA: potentiates the retigabine-insensitive rat KCNQ2 W236L mutant channel; 940 tested, 10% active; shares compounds with KCNQ2 pot; AID 2558; CHO KCNQ2-W236L, automated patch clamp current; current increase over 3SD of negative controls (%), active compounds read high, % at 25 µM;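 active = current increase at least 3 SD of the untreated controls above them in both duplicate recordings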
# Target sequence (O88943 whole entry W236L, looked up): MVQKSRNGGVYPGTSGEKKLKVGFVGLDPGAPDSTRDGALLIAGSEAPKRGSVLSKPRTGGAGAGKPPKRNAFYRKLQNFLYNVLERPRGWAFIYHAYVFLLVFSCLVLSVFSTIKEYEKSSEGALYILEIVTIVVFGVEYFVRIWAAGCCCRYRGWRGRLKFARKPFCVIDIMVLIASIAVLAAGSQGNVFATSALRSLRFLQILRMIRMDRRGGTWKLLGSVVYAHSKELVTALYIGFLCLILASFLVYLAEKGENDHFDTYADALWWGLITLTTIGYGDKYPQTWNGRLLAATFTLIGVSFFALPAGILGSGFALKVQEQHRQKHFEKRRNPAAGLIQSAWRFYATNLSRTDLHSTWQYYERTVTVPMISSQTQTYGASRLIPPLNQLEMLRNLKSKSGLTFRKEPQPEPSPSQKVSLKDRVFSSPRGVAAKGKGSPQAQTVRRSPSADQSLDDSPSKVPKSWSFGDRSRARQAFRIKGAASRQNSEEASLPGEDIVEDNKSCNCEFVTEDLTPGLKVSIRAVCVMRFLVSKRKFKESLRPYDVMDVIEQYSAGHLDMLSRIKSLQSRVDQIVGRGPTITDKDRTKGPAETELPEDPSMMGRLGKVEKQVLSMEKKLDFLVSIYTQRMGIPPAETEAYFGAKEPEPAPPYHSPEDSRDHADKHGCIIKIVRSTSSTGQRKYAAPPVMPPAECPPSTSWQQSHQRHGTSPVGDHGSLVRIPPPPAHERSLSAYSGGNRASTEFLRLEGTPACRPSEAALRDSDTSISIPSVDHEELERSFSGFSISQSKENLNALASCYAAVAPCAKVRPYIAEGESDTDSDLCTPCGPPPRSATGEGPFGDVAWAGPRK
# An asterisk follows results filed as active; i = inactive; / = not tested or not shown; + = active, no number. The list is not random: actives were taken first. Their share in the collection is about 1.6%.
SMILES,KCNQ2 pot,KCNQ2 inh,Kir21 confirm,HEK293 Tl flux,CHO-K1 Tl ctr,KCNQ1 sel pot,KCNQ2 pot confirm,Kir2-1 sel,KCNQ2 W236L MoA
COc1ccc(-c2cc(C(=O)N3CCCCCC3)c3ccccc3n2)c(OC)c1,/,i,/,/,/,/,/,/,/
O=C(NC(=S)N1CCN(c2ccc(Cl)cc2[N+](=O)[O-])CC1)c1cccs1,5.5*,i,i,151%*,53*,24*,8.6*,-32,i
CCC(=O)N1CCc2cc(S(=O)(=O)CCC(=O)N3CCN(c4ccc(F)cc4)CC3)ccc21,/,i,/,/,/,/,/,/,/
CC(=O)c1cccc(NC(=O)CN2CCc3cc4c(cc3C2C)OCCCO4)c1 (stereo not given),1.6,i,/,/,/,/,/,/,/
C/C(=N\NC(=O)C1COc2ccccc2O1)c1ccc(N2CCOCC2)cc1 (stereo not given),9.2*,i,i,i,26*,-14,-20,-35,/
Nc1c(C(=O)c2ccc(Br)cc2)oc2ccccc12,1.5,i,/,/,/,/,/,/,/
O=C1CCCN1CCCNS(=O)(=O)c1ccc(F)c(F)c1,0.07,i,/,/,/,/,/,/,/
O=c1c(O)c(-c2cccs2)oc2ccc(Cl)cc12,15,i,i,i,-18,-16,70*,-29,24%*
N/C(=N\OC(=O)CC1CCCCC1)c1cccc(Br)c1,7.8*,i,i,i,-13,9.5*,21*,-43,i
O=C(O)c1ccccc1C(=O)Nc1ccccc1,0.79,i,/,/,/,/,/,/,/
CCCCNCc1cc(Br)c(OCC(=O)NCc2ccccc2)c(OC)c1,/,i,/,/,/,/,/,/,/
O=C(NC(=S)N1CCCCCC1)c1ccc(Cl)cc1Cl,9.1*,i,i,238%*,27*,6.1*,12*,-21,i
O=C(Nc1ccccc1)C1CC2CCC1C2 (stereo not given),3.5,i,/,/,/,/,/,/,/
C/C(Cc1ccccc1)=N\NC(=O)c1ccc(F)cc1,2.8,i,/,/,/,/,/,/,/
COc1ccc(CCNC(=O)C(C)SCc2ccccc2)cc1 (stereo not given),0.39,i,41%*,i,/,/,/,/,/
CCOC(=O)C(NC(=O)c1ccccc1)=C1C=C(C)OC(C)=C1,6.8*,i,i,i,1.7*,-7,8.7*,-32,i
COC(=O)c1ccc(CSc2nc3ccc(S(=O)(=O)N4CCOCC4)cc3[nH]2)cc1,/,i,/,/,/,/,/,/,/
O=C(NN1C(=O)/C(=C/c2ccc(O)c(O)c2)SC1=S)c1ccccc1,/,i,/,/,/,/,/,/,/
Cc1ccc(S(=O)(=O)CCCS(=O)(=O)c2ccc(C)cc2)cc1,/,i,67%*,i,/,/,/,/,/
Cc1[nH]n(-c2ccccc2)c(=O)c1C(c1ccccc1[N+](=O)[O-])C(C#N)C#N (stereo not given),/,i,/,/,/,/,/,/,/
Cc1cc(O)c(C(C[N+](=O)[O-])c2ccc(Cl)cc2)c(=O)o1 (stereo not given),/,i,/,/,/,/,/,/,/
CC(NC(=O)NC12CC3CC(CC(C3)C1)C2)c1ccc2c(c1)OCO2 (stereo not given),15*,i,i,i,28*,-18,56*,-39,i
CCC(C)N1CC(=O)N2C(c3ccc(OC)cc3OC)c3[nH]c4ccccc4c3C[C@H]2C1=O (stereo not given in full),/,i,/,/,/,/,/,/,/
C=CCSc1nc(N)c(C#N)c(-c2ccc(C)cc2)c1C#N,/,i,/,/,/,/,/,/,/
O=C(NCC(=O)N(c1ccc(F)cc1)C(C(=O)NC1CCCCC1)c1ccncc1)c1ccco1 (stereo not given),0.33,i,/,/,/,/,/,/,/
SMILES,KCNQ2 pot,KCNQ2 inh,Kir21 confirm,HEK293 Tl flux,CHO-K1 Tl ctr,KCNQ1 sel pot,KCNQ2 pot confirm,Kir2-1 sel,KCNQ2 W236L MoA
CC1CCc2c(sc3nn[nH]c(=O)c23)C1 (stereo not given),0.14,i,/,/,/,/,/,/,/
CN(Cc1ccccc1)CC(O)COc1ccc(CNCc2ccc(Cl)s2)cc1 (stereo not given),/,i,24%*,i,/,/,/,/,/
O=C(CN1CCCc2ccccc21)NCc1ccc2c(c1)OCO2,/,i,/,/,/,/,/,/,/
COC(=O)[C@@]12CCCCN1[C@H](c1ccc(-c3ccc(F)cc3)cc1)[C@@H]1C(=O)N(C)C(=O)[C@@H]12,1.5,i,/,/,/,/,/,/,/
O=C(CSc1ccc2nnc(-c3cccnc3)n2n1)Nc1ccc(F)cc1F,0.71,i,/,/,/,/,/,/,/
O=C(CCc1nnc(CCCc2ccccc2)o1)NCC(F)(F)F,0.71,i,/,/,/,/,/,/,/
CCOc1ccc(S(=O)(=O)N2CCC(C(=O)NCCc3ccccc3)CC2)cc1,/,i,/,/,/,/,/,/,/
CN(C)CCc1cc2c(c3c1ccc1ccccc13)OCO2,/,i,16%*,i,/,/,/,/,/
O=C(O)/C(CC(=O)c1ccc(Cl)cc1)=N/Nc1ccc([N+](=O)[O-])cc1[N+](=O)[O-],7.7*,i,i,i,-9,-8,32*,-50,i
O=C(NCC(=O)N1CCCC(C(F)(F)F)C1)c1ccc(Oc2ccccc2)cc1 (stereo not given),1.4,i,/,/,/,/,/,/,/
COC(=O)c1cn(NC(=O)Cc2ccccc2OC)c(=O)c2ccccc12,/,i,/,/,/,/,/,/,/
COc1ccc(C)cc1NC(=O)C(Sc1nncn1C)c1ccccc1 (stereo not given),/,i,/,/,/,/,/,/,/
CC(C)c1nc2sc3c(=O)[nH]c(=S)[nH]c3c2c2c1CCCC2,9*,i,i,132%*,-18,-8,-16,-30,/
Cc1ccc(-c2nc(-c3ccncc3)no2)cc1,0.06,i,/,/,/,/,/,/,/
COCCNC(=O)C1=C(N)C(C(=O)Nc2ccc(C)c(S(=O)(=O)N3CCCCC3)c2)SC1=Nc1ccc(C)cc1C (stereo not given),/,i,/,/,/,/,/,/,/
NC(=O)C1CCN(C(=O)c2ccc(OCC(=O)Nc3cccc(C(F)(F)F)c3)cc2)CC1,/,i,/,/,/,/,/,/,/
Cc1c2n(c3ccccc13)CCN(C)C2,0.49,i,/,/,/,/,/,/,/
N#CC1=C(SCc2ccccc2)NC(=O)CC1c1ccco1 (stereo not given),/,i,41%*,i,/,/,/,/,/
COc1cc(OC)c(N(C)C(=O)c2cn(C)c(=O)c3cc(OC)c(OC)cc23)cc1Cl,/,i,/,/,/,/,/,/,/
CSCCC(NS(=O)(=O)c1ccc(Br)cc1)C(=O)OCC(=O)NC1CC1 (stereo not given),1.1,i,/,/,/,/,/,/,/
COC(=O)c1ccc(CN2C(=O)NC3(CCC(C)CC3)C2=O)cc1 (stereo not given),1.2,i,/,/,/,/,/,/,/
NC(=O)CN1CCN(Cc2ccc3c(c2)OCO3)CC1,/,i,/,/,/,/,/,/,/
